# Source: PubChem BioAssay AID1578 (Sanford-Burnham Center for Chemical Genomics, 2009)
# Among all 290,000 compounds or so, about 3,000 (1%) were called active. Many of the other results were omitted from the sample, so actives are more common in it than they were. Unmarked numbers belong to inactive results. No stated cut-off is given here; in the data, active means inhibition mostly above about 36% (no sharp cut-off); inactive means mostly below about 34%.
# Experiment: inhibition of NOD1-driven NF-kB reporter – cell-based, luminescence, uHTS, primary screen (AID 1578);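 further: HEK-293T reporter cells stimulated with the NOD1 agonist gamma-tri-DAP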
# Conditions: NOD1-driven NF-kB luciferase reporter cells, at 4 µM, stronger effect = higher value
row,SMILES,inhibition
1,C/C(=N\NC(=O)C1CC1(c1ccccc1)c1ccccc1)c1cccc([N+](=O)[O-])c1 (stereo not given),-12.5%
2,CCSc1nsc(NC(=O)Nc2ccccc2F)n1,-1.8%
3,COc1ccccc1NC(=O)C(=O)N/N=C/c1cccs1,-36%
4,CCOC(=O)COc1ccc2c(C)cc(=O)oc2c1C(=O)c1ccccc1,5.9%
5,CCOc1ccc(NC(=O)CC(NCc2ccccn2)C(=O)O)cc1 (stereo not given),-2.9%
6,O=C(COc1ccccc1Cl)NCCCNC(=O)c1cnccn1,27.3%
7,Nc1nonc1-n1nnc(C(=O)N/N=C/c2ccccc2)c1CN1CCc2ccccc21,-21.6%
8,Cc1ccc(NC(=O)CCc2nnc3ccc(N4CCC(C)CC4)nn23)nc1,-3.1%
9,O=C1c2ccccc2C(=O)C12OC2c1cccc2ccccc12 (stereo not given),-22.4%
10,CC1CCCN(S(=O)(=O)c2ccc3oc(=O)ccc3c2)C1 (stereo not given),-39.5%
11,CC(=O)c1cccc(OCC(O)CNCC2COc3ccccc3O2)c1 (stereo not given),37.9% (active)
12,COc1ccc(NC(=O)Nc2nnc(-c3ccco3)s2)cc1,-7.3%
13,CCCCC(=O)Nc1cccc(-c2cn3ccccc3n2)c1,-43.7%
14,CC(C)(C)OC(=O)NC(Cc1ccccc1)C(=O)N1CCC(C(=O)NCC(=O)Nc2ccc(F)cc2)CC1 (stereo not given),-18%
15,CN(c1ccc(C(=O)NCCC2=CCCCC2)cc1)S(C)(=O)=O,68.1% (active)
16,COc1ccccc1/C=C/C(=O)/C=C/c1ccccc1O,94.3% (active)
17,NC(=O)c1nnn(-c2ccccc2)c1N,-28.7%
18,NC(=O)c1cc2cc(Cl)ccc2oc1=Nc1cccc(C(F)(F)F)c1,-9.4%
19,COc1ccc2c(c1)c(CC(=O)Nc1nnc(C3CC3)s1)c(C)n2C(=O)c1ccc(Cl)cc1,64.9% (active)
20,O=C(CCS(=O)(=O)c1ccccc1)Nc1ccccc1N1CCOCC1,-9%
21,O=C(Nc1scc(-c2cccs2)c1C(=O)O)c1cccs1,-40.1%
22,O=C(NCCCN1CCCC1)[C@H](CSCc1ccccc1)N1Cc2ccccc2C1=O,-6.7%
23,Cc1ccc(NC(=O)C2CC(=O)n3ncnc3N2)cc1C (stereo not given),-33.1%
24,Cc1ccc(S(=O)(=O)NC(C)(C)CSc2nnc(Nc3ccccc3)s2)cc1,64.7% (active)
25,CC(NC(=O)CCl)c1ccc(Cl)c(Cl)c1 (stereo not given),93.1% (active)

row,SMILES,inhibition
1,O=C(N/N=C/C(Cl)=C/c1ccc([N+](=O)[O-])cc1)C(=O)Nc1cccc(C(=O)O)c1,-14.1%
2,COc1ccc(-c2c3c(nc4sc5c(=O)[nH]c(C)nc5c24)CCC3)cc1,-23.6%
3,COc1ccc(CN2CCSc3sccc3C2=O)cc1,-4.1%
4,COc1cccc2cc(C(=O)NCc3ccc(Cl)cc3)c(=N)oc12,85.8% (active)
5,CCN(CC)S(=O)(=O)c1cccc(N=Nc2sc(N)nc2C)c1,1.1%
6,Cc1ccc(-c2csc(N(C)C(=O)c3c(C)nn(-c4ccccc4)c3Cl)n2)cc1,33.6%
7,O=C1NC(=S)S/C1=C\C=C\c1ccc([N+](=O)[O-])o1,39.6% (active)
8,COc1ccc(NC(=O)c2cc(S(=O)(=O)N3CCOCC3)cn2C)c(OC)c1,-19%
9,Nc1ccc(-c2ccc(C(=O)O)s2)cn1,-26.1%
10,CC(C)C(C)NC(=O)COC(=O)c1cc(S(=O)(=O)N(C)C)ccc1N1CCCC1 (stereo not given),-50.6%
11,CCCCc1c(C)nc2ccc(Br)cc2c1SCCC#N,19.5%
12,Cc1ccccc1NC(=O)Cc1nc(COC(=O)c2cc(Cl)ccc2O)cs1,-19.6%
13,Cc1ccc(S(=O)(=O)N2Cc3ccccc3CC2C(=O)Nn2cnnc2)cc1 (stereo not given),-8.2%
14,COc1ccc(NC(=O)N2c3ccccc3CC2C)cc1OC (stereo not given),-26.9%
15,CCC(=O)Nc1sc2c(c1C(=O)N(C)C)CCCCC2,-18.5%
16,CCN(CC)CCOC(=O)c1ccc(NC(=O)c2ccc(Cl)c(S(=O)(=O)N3CCCCCC3)c2)cc1,13.1%
17,COc1ccc(NC(=O)CN(C)C(=O)c2ccc(-c3cccc(C(F)(F)F)c3)o2)cc1,-14.7%
18,CCNc1ccc([N+](=O)[O-])cc1,-1.6%
19,COc1cc(OC)cc(C(=O)N[C@H](C(=O)OCC(=O)Nc2ccc(F)c(F)c2)C(C)C)c1,-11.6%
20,Oc1ccc(Nc2ccnc3cc(Cl)ccc23)cc1,53.4% (active)
21,O=C(COc1ccccc1)Nc1nc(-c2ccc(S(=O)(=O)N3CCOCC3)cc2)cs1,3.4%
22,O=C(O)c1cc(-c2ccc(Cl)cc2)n(-c2ccccc2)n1,-29.5%
23,COCCNC(=O)/C(C#N)=C/c1nc(N(C)C)n(-c2ccc(F)cc2)c1Cl,-7.8%
24,C#CCNC(=O)/C=C/c1ccc(C)cc1,-42.9%
25,COCCOC(=O)C1=C(C)NC(=S)NC1/C=C/c1ccccc1 (stereo not given),-9.4%

row,SMILES,inhibition
1,O=C(CCCn1c(=S)[nH]c2cc3c(cc2c1=O)OCO3)N1CCN(c2ccccc2)CC1,-1%
2,CCCn1c(SCC(=O)Nc2nonc2C)nnc1-c1ccoc1C,-22.4%
3,COc1ccc(C(=O)NCc2nnc(SCC(=O)N3CCCCC3)o2)cc1OC,8.1%
4,COc1ccc(C(=O)Nc2cc(-c3nn4c(C)nnc4s3)ccc2C)cc1,-18.2%
5,CCOC(=O)NC(=O)/C(C#N)=N\Nc1cccc(OC)c1,-43%
6,COc1ccc(C(NC(C)=O)c2cc(Cl)c3cccnc3c2O)cc1 (stereo not given),-6.4%
7,Cc1cc(C)cc(Oc2ccc(N)cc2)c1,-28.1%
8,Cc1onc(-c2ccccc2)c1C(=O)N/N=C(\N)COc1ccc(Cl)cc1,-17.2%
9,O=C(O)c1ccccc1-n1cccc1C(=O)O,-9.5%
10,CCOC(=O)CC1C(=O)NCCN1c1nc2c(C)cccn2c(=O)c1/C=C1\SC(=S)N(CC(C)C)C1=O (stereo not given),32% (active)
11,O=C(CSc1n[nH]c(-c2ccccc2)n1)Nc1ccc(F)cc1F,-6.2%
12,CN(C(=O)COc1ccc(Cl)cc1Cl)c1nnc(C23CC4CC(CC(C4)C2)C3)s1,-34.1%
13,Cc1ccc(C(C(=O)NC2CCCCC2)N(Cc2ccccc2)C(=O)Cc2c[nH]c3ccccc23)o1 (stereo not given),-26.2%
14,C=CCOc1c(CNC2CCCC2)cc(Cl)cc1OC,-19.3%
15,Cc1cccc(Nc2nc(N)nc(CN3CCC(C)CC3)n2)c1C,-38.2%
16,O=[N+]([O-])c1ccc(C2Nc3cccc4cccc(c34)N2)cc1,25.1%
17,COc1ccc(CCNC(=O)CC2SC(=NCCC(C)C)NC2=O)cc1OC (stereo not given),-12.2%
18,Cc1ccc(-n2c(C)cc(C3=NNC(=NC4CC4)SC3)c2C)cc1C,-21.7%
19,O=c1ccc(Cc2ccc(Cl)cc2)n[nH]1,-29.8%
20,CCN(CC)S(=O)(=O)c1ccc2oc(C(=O)NCCCN3CCOCC3)c(C)c2c1,-9.1%
21,COc1ccc(OCc2cc(C(=O)N3CCCCCCC3)no2)c(Cl)c1,-23.7%
22,COC(=O)Nc1ccc(C)c(NC(=O)OC)c1,-7.3%
23,O=C(Nc1nc(-c2ccccc2)cs1)c1ccc(N2CCOCC2)c([N+](=O)[O-])c1,104% (active)
24,Cc1cccc(Nc2n[nH]c(C)c2[N+](=O)[O-])c1,-36.2%
25,CCN(C(=O)COC(=O)CSc1ccc([N+](=O)[O-])cc1)C1CCS(=O)(=O)C1 (stereo not given),-23.6%

row,SMILES,inhibition
1,Nc1ccccc1C#CC(=O)c1ccccc1,58.4% (active)
2,CCOc1cccc(C(=O)Nc2ccc(S(=O)(=O)Nc3cc(C)on3)cc2)c1,-2%
3,CCCCNC(=S)N(C)/N=C/c1c(F)cccc1F,-5.6%
4,Cc1ccc(C(=O)c2cncc(Br)c2)cc1,48.9% (active)
5,COc1ccc(NC(=O)CN(C)C(=O)c2ccc3c(c2)S(=O)(=O)N=C2CCCCCN23)cc1,-22%
6,CCN1CCN(c2nc3c(c(=O)n(C)c(=O)n3C)n2Cc2cccc3ccccc23)CC1,-7.8%
7,Oc1ccc2oc3c(c2c1/C=N/n1cnnc1)CCCC3,59.5% (active)
8,Cc1ccc(C)c(N2CCN(C(=O)CCNC(=O)Cn3ccc4ccccc4c3=O)CC2)c1,33%
9,CCn1c2ccccc2c2cc(C3C(C#N)=C(N)Oc4n[nH]c(COC)c43)ccc21 (stereo not given),54.9% (active)
10,S=C(Nc1ccc(Cl)cc1Cl)NC1CCCCC1,-5%
11,Cc1cc(C(=O)N/N=C/c2ccc([N+](=O)[O-])o2)c(C)o1,1.4%
12,C/C=C/Cn1c(SCc2ccccc2)nc2c1c(=O)[nH]c(=O)n2C,35%
13,CC(=O)NC1CC2CCC(C1)N2Cc1ccc(C)cc1 (stereo not given),-106%
14,CS(=O)(=O)c1nc(-c2ccccc2)cc(-c2ccccc2)c1C#N,68.3% (active)
15,O=C(NCCOc1ccc(Cl)cc1)c1ccc2ccccc2n1,-22.8%
16,Cc1nnsc1S(=O)(=O)c1ccccc1,-10.8%
17,COc1ccc(/C=N/NC(=O)c2cc(C3CC3)[nH]n2)cc1OC,-1.2%
18,Cc1noc(NC(=O)c2ccc(Cl)cc2)c1Cl,-33%
19,Nc1ncc(-c2ccccc2)c(-c2ccc(OCc3ccccc3)cc2O)n1,2.3%
20,O=C(NCCc1csc(-c2ccccc2)n1)c1ccccc1F,28.3% (active)
21,COc1ccc(-c2cc3nc(C)cc(N)n3n2)cc1,-3.5%
22,O=S(=O)(Nc1nc2ccccc2nc1Nc1ccc2c(c1)OCO2)c1ccccc1,57.6%
23,CCOP(=O)(OCC)C1NC(=O)N(c2ccccc2)C1=O (stereo not given),-1.7%
24,CCOCCCNc1ncnc2c1[nH]c1ccccc12,19.9%
25,COc1ccc2cc(C(=O)/C=C/c3cc(OC)c(O)c(OC)c3)ccc2c1,62.6%
